Molecules are shown by their SMILES. This is part of a sample that, as a whole, favours compounds with a hit. Of some 83,000 tested, about 20% had one in any assay.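 96-well plates, one dose, 48 hours. Percent growth reported; active if below 10.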 Activity calls are given as the source filed them.

The test deals with IGROV1 ovarian. As to the kind of experiment: NCI-60 one-dose screen, 48 h (100 = growth as untreated, 0 = no growth, -100 = all killed). The following applies: 10 µM unless noted.
Turning to `O=c1ncc(-c2ccc(C(F)(F)F)cc2)c(NC2CCCCCC2)[nH]1`, the growth is 51% (inactive).
As to `NS(=O)(=O)N(c1cc(C(F)(F)F)cc(C(F)(F)F)c1)C1CCN(Cc2ccc(C(F)(F)F)cc2)CC1`, the growth was 21.7% (inactive).
With `Nc1ccc2c(c1Br)Cc1ccccc1-2`, the growth was 108% (inactive).
For `CC1C(C)N(C(=O)CCl)c2ccccc2N1C(=O)CCl` (stereo not drawn) the value was -54.6% (active); for `Nc1ccccc1-c1ccn[nH]1`, 84.2% (inactive); for `O=C1OC2(c3ccccc31)c1ccccc1-c1ccccc12`, 90.6% (inactive).
In the case of `O=C(c1ccc(Cl)cc1)c1ccc(Cl)cc1` it was 124% (inactive); in that of `Nc1ccc2c(c1)C(=O)c1cc(Cl)c(Cl)cc1-2`, 94.6% (inactive); in that of `COc1cc(/C(Cl)=C/C=C/C(=O)c2c(C)[n+]([O-])c3ccc(Cl)cc3[n+]2[O-])cc(OC)c1OC`, 37.2% (inactive).
Consider `CCSc1ncc(Br)c(Sc2nc(N)nc3nc[nH]c23)n1`, for which the growth is 89.4% (inactive).
On to `O=C1/C(=C/c2ccccc2O)C(=S)SN1Cc1ccco1`, for which the growth is 93.4% (inactive).
On to `N#CC1c2ccccc2C=CN1C(=O)N(c1ccccc1)c1ccccc1` (stereo not drawn), for which the growth was 13.5% (inactive).
As to `COc1ccc2[nH]c(=O)c(CNc3ccc(Nc4nccc(-c5ccc(Cl)cc5)n4)cc3)cc2c1`, the growth is 89.1% (inactive).
In the case of `Nc1ccc(N=Nc2ccccc2)cc1[N+](=O)[O-]`, the growth is 62.9% (inactive).
On to `OCCN1CCN(CCCN2c3ccccc3Sc3ccc(C(F)(F)F)cc32)CC1`, for which the growth is 24.5% (inactive).
As for `C1CCC(C(CC2CCCCN2)C2CCCCC2)CC1` (stereo not drawn), the growth was 6.73% (active).
Regarding `COc1ccc(C2CC(c3ccc4c(c3)OCO4)=NN2C=O)cc1` (stereo not drawn), the growth was 127% (inactive).
For the compound `CC(=O)Nc1c(Cl)cc2c(c1Cl)Cc1cc([N+](=O)[O-])ccc1-2`, the growth is 117% (inactive).
Regarding `Cc1ncc(C(=O)Nc2ccc(CN3CCN(C)CC3)c(C(F)(F)F)c2)cc1C#Cc1cncc2ncccc12`, the growth was 24.9% (inactive).
Turning to `Cc1cccc2nnc(-c3ccccc3)n12`, the growth is 115% (inactive).
On to `Cn1ccnc1C(=O)/C=C/c1ccc(C(=O)Nc2nc3ccccc3[nH]2)cc1`, for which the growth was 36% (inactive).
On to `Cc1cc(-c2ccccc2)cc(C)n1`, for which the growth is 102% (inactive).
For `Cc1cn(C(C=O)OC(C=O)CO)c(=O)[nH]c1=O` (stereo not drawn) the value was 102% (inactive); for `COc1cc(-c2nc3nc4sc(C)c(C)c4c(=O)n3[nH]2)cc(OC)c1OC`, 66.6% (inactive).
`Nc1ccc2c(c1)Cc1cc(Cl)c(Cl)cc1-2`: the growth was 89.1% (inactive).
Turning to `CCN(CC)CCCCCCCNc1c2ccc(Cl)cc2nc2ccc(OC)cc12`, the growth is -64.3% (active).
On to `O=C(Nc1nc(-c2ccc(Cl)cc2)cs1)c1cc(-c2ccc(Br)cc2)nc2ccc(Cl)cc12`, for which the growth is 30.8% (inactive).
For `Cc1ccc(C(NC(=O)c2ccccc2)c2ccc3cccnc3c2O)cc1` (stereo not drawn) the value was 17.1% (inactive); for `O=[N+]([O-])c1ccc(N=Nc2c(Cl)cc(O)cc2Cl)cc1`, 6.67% (active); for `N#Cc1ncc(-c2ccc(C(F)(F)F)cc2)c(NC2CCCCCC2)n1`, 32.5% (inactive).
`O=C(O)CNC(=O)C1(N2C(=O)c3ccccc3C2=O)CCCC1`: the growth was 119% (inactive).
As for `O=[N+]([O-])c1ccc2[nH]cc(-c3c4ccccc4cc4[nH]c5ccc([N+](=O)[O-])cc5c34)c2c1`, the growth is 18.7% (inactive).
Regarding `COCCCNS(=O)(=O)c1ncnc2nc[nH]c12`, the growth is 142% (inactive).
Take `O=C1Nc2ccc(Cl)cc2/C1=C/c1cccs1`: the growth was 65.1% (inactive).
As for `N=C1c2nc3n(c2C(=O)c2nc4n(c21)CCCCC4)CCCCC3`, the growth was 130% (inactive).
Consider `O=C1N=C(N2CCOCC2)S/C1=C\c1cn(-c2ccccc2)nc1-c1ccccc1`, for which the growth is 79.9% (inactive).
As to `C(=C1c2ccccc2-c2ccccc21)c1ccccn1`, the growth is 74.1% (inactive).
Consider `O=C(Nc1ccccc1S)c1ccccc1`, for which the growth was 107% (inactive).

The values above are taken from PubChem BioAssay (NCI).
